Measurements published in PubChem BioAssay (EPA / NIEHS).
Active and inactive are the calls of the source. Rule for the calls: active = hit-call score of the fitted dose curve at least 0.9, where 1 is the maximum; inactive = score below 0.9.

These compounds were tested on ABC Transporter (ABCC2), ABCC2 (gene 1244) (assay: LTEA_HepaRG_ABCC2: Life Technologies and Expression Analysis (LTEA) Assay for ABC Transporter (ABCC2) using HepaRG (AID 2283464)). Conditions: mRNA level, 48 h; actives raise or lower the signal.
Procedure: LTEA_HepaRG is a cell based, multiplexed-readout assay that uses HepaRG, a human liver cell line, with measurements taken at 48 hours after chemical dosing on a 96-well plate.LTEA_HepaRG_ABCC2 is one of 102 assay component(s) measured in the LTEA HepaRG cell culture assay. It is a marker of Steatosis/NR mediated transport.Data from the assay component LTEA_HepaRG_ABCC2 was analyzed into 1 endpoint. This assay endpoint, LTEA_HepaRG_ABCC2, was analyzed with bidirectional fitting relative to DMSO as the negative control and baseline of activity. Using a type of inducible reporter, measures of mRNA induction for gain or loss-of-signal activity can be used to understand regulation of transcription factor activity. To generalize the intended target to other relatable targets, this assay endpoint is annotated to the transporter intended target family, where the subfamily is ABC transporter.
A total of 1060 chemcials from the ToxCast library were tested in eight-point concentration-response experiments. Cell culture and cytotoxicity assays were conducted at Thermo Fisher Scientific's Custom Services facility (Madison, WI). A single lot of human HepaRG cells (Thermo Fisher Scientific, Frederick, MD) was used for the cell culture experiments. 96-well format collagen type I coated plates of human HepaRG cells were prepared using established methods. Briefly, cryopreserved HepaRG cells were thawed, plated at a density of approximately 100,000 cells/well in HepaRG Thaw, Plate, and General Purpose media (HPRG770, Thermo Fisher Scientific), and incubated for 48 hours. 0.5% DMSO was selected as vehicle control to balance the requisite need of DMSO in HepaRG cultures to maintain differentiation (for example, baseline metabolism, proportions of hepatocytes vs. cholangiocytes), while enabling further hepatic receptor pathway activation (for example, PXR and CAR) in response to chemical exposure. 48 hours after plating, the culture medium was replaced with HepaRG Serum-Free Incudtion Media. Cells were exposed to each test chemical in duplicate and maintained in CO2 incubators for another 48 hours. Chemical plates were thawed to room temperature and 200x concentrations of treatment groups were prepared. 8-point conentration-reponse curves were made with the highest exposure at 100 uM, followed by half-log dilutions, all in 0.5% DMSO. Each test plate contained variouse controls, induction positive controls (1mM phenobarbital), cytotoxicity positive controls ([…] aflatoxin B1), vehicle controls (0.5% DMSO), and total lysis controls (0.5% DMSO). Cell morphology images were taken using an Essen IncuCyte FLR automated microscope, with six 96-well plates imaged in about 24 minutes. Images were captured and exported and JPEG files. Spent culture media was transfered to black-well plates for the LDH assay, and remaining media was sorted at -80 C for later use. Cells were treated with RLT buffer and frozen until shipped for gene expression analysis. Total RNA was isolated from the cell suspension in 75 uL of Buffer RLT (Qiagen, Germantown, MD 20874) by Quintiles/Expression Analysis (Durham, NC) using a custom isolation procedure. Total RNA from each plate well was transferred to a preamplification plate. Fluidigm's 96.96 Dynamic ArrayTM (Fluidigm, Amsterdam, the Netherlands) technology was used for gene expression analyses by quantitative reverse transcription polymerase chain reaction (qRT-PCR, performed by Quintiles/Expression Analysis, Durham, NC)89. Standard TaqManTM Assays (Applied Biosystems/ThermoFisher Scientific, Foster City, CA) were used to assess the expression of 93 genes selected based on their selectivity and sensitivity to important hepatic receptors known to be modulated by environmental chemicals; importance in human hepatocyte functionality; and hepatotoxicity. […]

| Structure (SMILES) | outcome | AC50 |
| --- | --- | --- |
| CCCOc1sc(C(=O)N2CCC(c3cc(CN)ccc3F)CC2)c(C)c1Br | inactive |  |
| Oc1cccc(O)c1 | inactive |  |
| CCCCCCCCCCCCc1ccccc1S(=O)(=O)O |  | 12.3 µM (active) |
| c1ccc2cc3c(ccc4ccccc43)cc2c1 | inactive |  |
| CCc1nn(C2CCCCC2)c2cc(C3(C#N)CCC(C(=O)O)CC3)ccc12 (stereo not given) | inactive |  |
| OC1CCCCC1 | inactive |  |
| CC[C@H](c1ccc(O)cc1)[C@@H](CC)c1ccc(O)cc1 |  | 94.4 µM (active) |
| O=C(O)c1ccccc1C(c1ccc(O)cc1)c1ccc(O)cc1 | inactive |  |
| CCCCCCCCCCCCCCCS(=O)(=O)Oc1ccccc1 |  | 11.2 µM (active) |
| NC(=O)N(O)[C@@H]1C=C[C@H](Oc2cccc(Oc3ccc(F)cc3)c2)C1 |  | 82.5 µM (active) |
| CN(C)C=O | inactive |  |
| COCC(C)OCC(C)O (stereo not given) | inactive |  |
| CC[C@H](C)[C@@H](C(=O)O)n1sc2ccccc2c1=O | inactive |  |
| O=c1c(-c2ccc(O)cc2)coc2cc(O)ccc12 | inactive |  |
| Nc1cccc2c(N)cccc12 | inactive |  |
| CCCCOCCO | inactive |  |
| Cc1cc(CCN2CCN(c3nsc4ccccc34)CC2)cc2c1NC(=O)CC2(C)C |  | 85.1 µM (active) |
| CN1CCN(c2ccccc2/C=C2\SCCN(c3ccc(Cl)c(Cl)c3)C2=O)CC1 | inactive |  |
| CCCOC(=O)c1ccc(O)cc1 | inactive |  |
| CC(C)(C)c1cc(C(C)(C)C)c(O)c(C(C)(C)C)c1 |  | 50 µM (active) |

| Structure (SMILES) | outcome | AC50 |
| --- | --- | --- |
| c1ccc2c(c1)Cc1ccccc1-2 | inactive |  |
| C=C(C)C(=O)OCCC(F)(F)C(F)(F)C(F)(F)C(F)(F)C(F)(F)C(F)(F)F | inactive |  |
| c1ccc2c(c1)ccc1ccccc12 |  | 9.92 µM (active) |
| CC(C)(C)CC(C)(C)c1ccc(O)c(-n2nc3ccccc3n2)c1 |  | 50 µM (active) |
| C#C[C@]1(O)CC[C@H]2[C@@H]3CCC4=CC(=O)CC[C@@H]4[C@H]3CC[C@@]21C |  | 50 µM (active) |
| CCOC(=O)CC(O)(CC(=O)OCC)C(=O)OCC | inactive |  |
| COc1ccc([N+](=O)[O-])cc1N | inactive |  |
| Cc1oc(-c2ccccc2)nc1CCOc1ccc(C[C@H](Nc2ccccc2C(=O)c2ccccc2)C(=O)O)cc1 |  | 28.9 µM (active) |
| CCCCC(CC)COC(=O)CCCCC(=O)OCc1ccccc1 (stereo not given) | inactive |  |
| CC(C)CCCCCCOC(=O)CCCCC(=O)OCCCCCCC(C)C | inactive |  |
| CCN(CC)CCNc1ccc(CNC=O)c2sc3ccc(OC)cc3c(=O)c12 |  | 77.5 µM (active) |
| CCCCC(CC)COC(=O)CCCCC(=O)OCC(CC)CCCC (stereo not given) | inactive |  |
| CCC(=C(c1ccc(O)cc1)c1ccc(OCCN(C)C)cc1)c1ccccc1 |  | 86.1 µM (active) |
| CC(C)(C)c1cccc(C(C)(C)C)c1O | inactive |  |
| ClC1=C(Cl)C(Cl)(Cl)C(Cl)=C1Cl | inactive |  |
| OCCC(F)(F)C(F)(F)C(F)(F)C(F)(F)C(F)(F)C(F)(F)F | inactive |  |
| N#C[C@@H]1CC(F)(F)CN1C(=O)CNC1CC2CCC(C1)N2c1ncccn1 (stereo not given in full) | inactive |  |
| COCC(C)O (stereo not given) | inactive |  |
| CCCCCCCC(=O)O | inactive |  |
| C[C@@H]1C[C@H]2[C@@H]3CCC4=CC(=O)C=C[C@]4(C)[C@@]3(F)[C@@H](O)C[C@]2(C)[C@@]1(O)C(=O)COP(=O)(O)O | inactive |  |
